TROY NFkB inh: inhibitors of TROY-driven NF-kB signaling, primary screen, Q293 LMP1-TROYcd cells, NF-kB luciferase, uHTS; 360,000 tested, 0.98% active; Q293 LMP1-TROYcd NF-kB luciferase reporter, 4 h; inhibition, % at 10 µM; AID 1347056, 2019;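 active = compounds whose plate-normalised and pattern-corrected inhibition of the luciferase reporter signal at the single screening dose is 50% or more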
HIF-2a inh: HIF-2a reporter inhibitors, primary screen, luminescence, 786-0 RCC cells. 786-0 RCC cells HIF-2a reporter, luciferase luminescence, overnight. inhibition, % at 18.8 µM. 360,000 tested, 0.72% active. AID 624352, 2012;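 active = inhibition of the luminescence signal of 40% or more relative to plate controls, in a single-dose primary screen at 18.75 µM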
Peg3 promoter: Peg3 promoter-driven luciferase inhibitors, primary screen, cell-based, HeLa, luciferase luminescence. HeLa PEG-Prom luciferase reporter, overnight. inhibition, % at 20 µM. AID 588405, 2011. 360,000 tested, 1.7% active;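 active = inhibition of at least 50% at 20 µM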
CF NFkB block: inhibitors of PAF-induced NF-kB signaling, primary screen, cell-based, GFP fluorescence, uHTS. KKLEB NF-kB-GFP reporter, GFP fluorescence overnight. 360,000 tested, 0.86% active. inhibition, % at 5 µM. AID 588850, 2011;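 active = at least 50% inhibition at 5 µM, scaled per plate between neutral and stimulator controls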;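 note: PAF is a Pseudomonas aeruginosa culture filtrate used as stimulus; plate controls were PAF-stimulated DMSO wells for no effect and unstimulated DMSO wells for full effect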
KKLEB tox: cytotoxicity in KKLEB CF airway cells, primary screen, cytotoxicity control for CF NF-kB inhibitor project, cell-based, uHTS, fluorescence assay plates | 360,000 tested, 0.36% active | activity change (cytotoxicity), % at 5 µM | KKLEB CF airway cells viability, ATPlite luminescence, overnight; stronger effect = lower value; cells stimulated with P. aeruginosa culture filtrate;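 active = corrected activity change at or below -50% at 5 µM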
TWEAK-Fn14 inh: inhibitors of TWEAK-Fn14 signaling, primary screen, luciferase reporter cells, uHTS; TWEAK-stimulated Fn14 reporter cells, luciferase luminescence, 8 h; inhibition, % at 10 µM; 360,000 tested, 2% active; in the data active = inhibition above about 50%
CF NFkB conf: inhibitors of PAF-induced NF-kB signaling, retest, confirmation, cell-based, GFP fluorescence, single concentration; inhibition, % at 5 µM; 1,300 tested, 64% active; KKLEB CF airway cells, overnight; shares compounds with CF NFkB block; in the data active = inhibition above about 40%;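 note: stimulus PAF is a Pseudomonas aeruginosa filtrate and not platelet activating factor; plate controls were DMSO wells with stimulus for no effect and unstimulated DMSO wells for full effect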
Starred values were filed as active, the others as inactive; i = inactive; / = no result shown. Shown are actives, neighbours in structure and some others; about 3.9% of the full set was active somewhere.

SMILES	TROY NFkB inh	HIF-2a inh	Peg3 promoter	CF NFkB block	KKLEB tox	TWEAK-Fn14 inh	CF NFkB conf
Cc1ccc(C)c(OCCCNCc2ccccc2)c1	-18	4	-7	11	2	-5	/
CCOC(=O)N1CCC(NC(=O)c2ccc3c(c2)N=C(C)c2c(C)ccc(C)c2S3)CC1	20	24	21	57*	-18	4	58*
COCCCNC(=O)CCCn1c(=O)c2ccccc2n(CC(=O)Nc2c(C)cc(C)cc2C)c1=O	-4	3	-10	0	12	26	/
O=C(CNC(=O)c1cccc(F)c1)N/N=C/c1ccc([N+](=O)[O-])s1	3	1	3	5	0	16	/
O=S1(=O)CC=C(CSC(=S)NC2CCS(=O)(=O)C2)C1 (stereo unspecified)	8	38	57*	51*	-11	21	96*
CCCC(C(=O)NCc1ccco1)N(CC1CCCO1)C(=O)CNS(=O)(=O)c1ccc(F)cc1 (stereo unspecified)	-19	14	21	10	1	-4	/
CN(c1ccccc1)S(=O)(=O)c1ccc(Cl)c(C(=O)Nc2ccccc2N2CCOCC2)c1	7	0	16	22	-8	3	/
C=CC[C@@H](CC(=O)N(CCO)Cc1ccccc1)C(=O)NC[C@H](OC(=O)[C@@H](CC=C)Cc1ccc(F)cc1)c1ccccc1	42	-12	71*	73*	-4	52*	92*
CC(C)C1C(=O)N(Cc2cn(Cc3ccco3)nn2)CCS(=O)(=O)N1Cc1ccc(-c2ccc(F)cc2)cc1 (stereo unspecified)	-2	-32	21	56*	13	16	35
C=C1C(=O)[C@]23C[C@H]1CCC2[C@@]1(C)C(C[C@@H]3O)[C@](C)(C(=O)O)C[C@H](O)[C@@H]1O (stereo partly specified)	-29	8	-1	-12	16	-9	/
Cc1c(N=C2N=C(NC(=O)Nc3ccc(Cl)cc3)c3ccccc32)c(=O)n(-c2ccccc2)n1C	-22	1	19	51*	-41	-42	18
COc1cc(-c2cc(C(=O)Nc3ccc(S(=O)(=O)NCc4ccco4)cc3)c3ccccc3n2)cc(OC)c1OC	8	11	58*	64*	8	14	98*
COc1ccc(OC)c(CCNC(=O)CCc2nnc3ccc(N4CCCCC4)nn23)c1	-13	12	0	-29	8	-12	/
Fc1ccc(CSc2nnc(CN3CCOCC3)n2-c2ccccc2)c(Cl)c1	6	16	14	-1	-16	22	/
CC1(C)Cc2cccc(Oc3ccc(S(=O)(=O)N4CCCC4)cn3)c2O1	14	13	19	-16	7	8	/
S=C(Nc1cccc2ccccc12)Nc1cccc2ccccc12	49	-78	-31	84*	-37	92*	11
COC(=O)c1ccccc1C(=O)N1CC(O)CO1 (stereo unspecified)	-8	15	6	11	5	2	/
CC(=O)N1CCC(=NNc2ccc(S(=O)(=O)N3CCOCC3)cc2[N+](=O)[O-])CC1	14	15	8	4	12	4	/
Cc1cc(C(=O)NNC(=S)Nc2cccc(C(F)(F)F)c2)nn1C	-25	-14	-2	1	-7	1	/
COCCN(C(=O)c1cc(-c2ccc(F)cc2)nc2ccccc12)c1c(N)n(CC(C)C)c(=O)[nH]c1=O	-11	14	8	-7	9	8	/
C[C@@]12CCC=C[C@H]1[C@H](c1ccc(C(F)(F)F)cc1)N(Cc1ccccc1)C2=O	-14	20	19	58*	-14	-18	39
O=C(CSCc1nc2ccccc2[nH]1)Nc1ccc2ccccc2c1	-6	-14	8	-4	11	9	/
Cc1ccccc1NC(=O)Cc1nc(COC(=O)c2ccc(NC(N)=O)cc2)cs1	3	20	4	7	12	-23	/
CC(C)OC(=O)c1cccc(C(=O)Nc2cccc(NC(=O)c3cccc(C(=O)OC(C)C)n3)n2)n1	11	12	46	57*	-4	33	62*
O=C(Nc1nnc(C(F)(F)F)s1)c1ccc(Br)s1	16	-240	-180	54*	-20	28	83*
SMILES	TROY NFkB inh	HIF-2a inh	Peg3 promoter	CF NFkB block	KKLEB tox	TWEAK-Fn14 inh	CF NFkB conf
COc1cc2c(cc1OC)C(c1ccsc1)CC(=O)N2 (stereo unspecified)	-37	11	-1	0	-1	-1	/
COc1ccc(-c2csc(N(CCc3ccccc3)C(=O)COc3ccccc3)n2)cc1	-12	28	4	-7	-4	-4	/
O=C(c1cncc(Br)c1)N1CCc2ccccc2C1	15	-2	-5	51*	-3	12	56*
C=C1C(=O)[C@]23C[C@H]1CC[C@H]2[C@]1(C)[C@@H](O)CC[C@@](C)(C(=O)O)[C@H]1C[C@@H]3O	4	2	-8	84*	8	40	83*
Cc1ccc(NC(=O)Cn2c(/C=C/c3ccccc3)nc3ccccc32)cc1C	30	-19	3	21	-46	-10	/
Cc1ccc(S(=O)(=O)CC(CN2CCCCC2)N2CCCCC2)cc1 (stereo unspecified)	-12	1	-93	53*	-3	13	57*
Cc1ccnc(NC(=O)CCCOc2cc(=O)n(C)c3ccccc23)c1	1	i	92*	71*	9	38	76*
COc1ccc(CCNc2nc(-c3cccnc3)nc3ccccc23)cc1OC	5	-17	49	58*	-28	28	16
OCCn1nc(-c2ccccc2)cc1-c1ccccc1	-6	-28	-3	5	-2	5	/
C[C@@H]1CN([C@H](C)CO)C(=O)CCCn2nncc2CO[C@H]1CN(C)Cc1ccc(O)cc1	-12	-7	-18	2	-9	3	/
Cc1cccc(Cn2cc(/C=C/[N+](=O)[O-])c3ccccc32)c1	-2	36	48	3	-5	18	/
Cc1nc([N+](=O)[O-])c(Br)n1CC(=O)c1ccc(Br)cc1	35	35	38	53*	-42	22	11
O=C(NCc1ccccn1)C1CCCN(S(=O)(=O)c2cc(Cl)ccc2Cl)C1 (stereo unspecified)	-14	10	99*	87*	-34	3	34
Nc1nc(N)nc(-c2cc([N+](=O)[O-])ccc2O)n1	2	-28	60*	61*	-21	41	73*
CN(Cc1ccco1)c1ncnc2ccc(-c3ccoc3)cc12	23	16	1	66*	-10	47	56*

Screening data: PubChem, Sanford-Burnham Center for Chemical Genomics
